Compound activity (PubChem BioAssay)
This is a sample that favours compounds with a hit; in the whole collection about 3.1% have one here.
TexasRed fluor: Texas Red fluorescence interference in TRb-SRC2 counter-screen; TRb/SRC2 Texas Red total fluorescence interference; Potency, µM (titrated, usually from 106 µM); 280,000 compounds, 0.29% hits; active means well fitted curve in either direction with a large enough effect; inconclusive means small, poorly fitted or top-dose-only effect
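Flags fluorescent or light-absorbing compounds by total fluorescence, S + 2P, at 555 nm excitation and 632 nm emission. Mixture: 20 nM Texas Red SRC2 peptide, 0.6 uM human TRb LBD, 1 uM T3, 5% DMSO; compound exposure 5 h at ambient temperature.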
TRb SRC2 PPI: inhibitors of human thyroid hormone receptor beta-SRC2 interaction. P10828. TRbeta-SRC2 peptide binding, fluorescence polarization; receptor liganded with 1 µM T3. Potency, µM (titrated, usually from 106 µM), hits mostly inhibitors. 280,000 compounds, 0.065% hits; further: nearly all actives have a fitted effect of over 50% in size
Target sequence (P10828 whole entry, looked up): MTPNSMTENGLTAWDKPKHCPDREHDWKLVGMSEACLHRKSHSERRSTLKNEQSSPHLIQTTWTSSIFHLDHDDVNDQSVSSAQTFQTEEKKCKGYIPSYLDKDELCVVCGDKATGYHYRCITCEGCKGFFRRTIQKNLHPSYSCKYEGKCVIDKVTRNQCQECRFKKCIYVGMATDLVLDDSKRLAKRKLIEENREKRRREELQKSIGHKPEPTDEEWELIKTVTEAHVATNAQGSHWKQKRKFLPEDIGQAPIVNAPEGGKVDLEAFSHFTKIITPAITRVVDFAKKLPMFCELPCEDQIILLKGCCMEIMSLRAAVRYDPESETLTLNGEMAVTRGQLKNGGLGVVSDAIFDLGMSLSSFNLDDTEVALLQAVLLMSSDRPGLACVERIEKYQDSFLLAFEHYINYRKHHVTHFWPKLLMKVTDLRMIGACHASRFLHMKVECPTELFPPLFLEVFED
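Read-out is fluorescence polarization (555 nm excitation, 632 nm emission) of a Texas Red SRC2 coactivator peptide; loss of signal reflects blocked binding to human TRb ligand-binding domain in the presence of 1 uM T3.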
Tau fluor counter: counter-screen for tau fibril formation inhibitors. Potency, µM (series often up to 57.7 µM). tau K18 P301L Alexa594 fluorescence, heparin fibrillization. 280,000 compounds, 0.93% hits. AID 1463; further: nearly all actives have a fitted effect of over 55% in size
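Human K18 P301L tau (15 uM unlabeled plus 0.24 uM Alexa 594-labeled, final) in 100 mM sodium acetate pH 7 was mixed with compound and 20 uM heparin and incubated 6 hr at 37 C.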
Tau ThT inhib: tau fibrillization inhibition (ThT binding) | 270,000 compounds, 2.1% hits | Potency, µM (top dose mostly 57.4 µM), hits mostly inhibitors | recombinant tau K18 P301L, heparin-induced fibrillization, ThT fluorescence; further: nearly all actives have a fitted effect of over 55% in size
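Heparin-induced (20 uM) aggregation of recombinant human K18 P301L tau, 15 uM unlabeled with 0.24 uM labeled, pH 7 acetate buffer, 6 hr at 37 C with compound. Fibrils quantified by 30 uM ThT fluorescence after 1 hr ambient incubation.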
Tau FP inhib: inhibitors of human tau fibril formation; Potency, µM (doses to about 57.7 µM), hits mostly inhibitors; 280,000 compounds, 0.39% hits; P10636; K18 P301L tau heparin fibrillization, Alexa594 FP, 6 h; further: nearly all actives have a fitted effect of over 55% in size
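Heparin (20 uM) drove fibril formation of recombinant tau K18 P301L, 15 uM unlabeled with 0.24 uM Alexa 594 label, for 6 hr at 37 C in 100 mM sodium acetate pH 7. Fluorescence polarization (555/632 nm) read 1 hr after 30 uM ThT.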
Hits are given with their value; . = inactive; ? = inconclusive; / = no result shown; [ ] = remark or other dose. Unless noted, the call rests on the fitted dose curve; in most records, active means well fitted curve in the direction sought with a large enough effect; inconclusive means small, poorly fitted or top-dose-only effect, or another doubt; inactive means no such curve, though single readings can be large; an effect the other way counts as inactive or inconclusive.

SMILES	TexasRed fluor	TRb SRC2 PPI	Tau fluor counter	Tau ThT inhib	Tau FP inhib
COc1cccc(CNC(=O)C(=O)NCC(c2ccco2)S(=O)(=O)c2cccs2)c1 (stereo unspecified)	.	.	.	.	.
Cc1ccc(OCC(=O)Nc2ccc3c(c2)nc(CCNC(=O)c2ccco2)n3C)cc1	.	.	.	.	.
COc1ccc2[nH]c(C)c(CCN(Cc3cccs3)C(=S)Nc3ccccc3)c2c1	.	.	?	?	.
COC/C=C/C1=CC2=CC(=O)C(C)(OC(=O)c3cnc4ccccc4n3)C(=O)C2=CN1CCCCO (stereo unspecified)	?	.[11.2 µM]	.[11.6 µM]	12.6µM	?
C=C(C(=O)c1ccccc1)C(c1ccccc1)C(C)C(=O)c1ccccc1 (stereo unspecified)	.	.	.	.	.
CCN(CCCNC(=O)c1cc(Nc2ccc(OC)cc2OC)nc2ccccc12)c1cccc(C)c1	.	.	7.1µM[quencher]	?	.
O=C(Nc1cccc(C(F)(F)F)c1)c1csc(-c2ccncc2)n1	.	.	.	.	.
Cc1[nH]c2ccccc2c1N=Nc1ccc(F)cc1	.	.	14µM[quencher]	13µM	.
CCOCCCNc1nc2c(C)cccn2c(=O)c1/C=C1\SC(=S)N(C(C)CC)C1=O (stereo unspecified)	.	.	.	?	22.4µM
COC(=O)N1[C@H]2CC[C@@]3(C)CC(=O)C[C@]1(C)C3c1ccccc12	.	.	.	.	.
CCOc1cc(C2c3c(-c4ccccc4O)n[nH]c3C(=O)N2Cc2cccnc2)ccc1O (stereo unspecified)	.	.	.	.	.
CCc1ccc(NC(=O)c2cc3c(=O)n(Cc4cccs4)ccc3nc2C)cc1	.	.	.	?	.
Cc1ccc(N(CC(=O)Nc2cccc(F)c2)S(=O)(=O)c2cccs2)cc1	.	.	.	?	?
CC(C)c1noc(-c2ccccc2OCC(=O)Nc2cccc([N+](=O)[O-])c2)n1	.	.	.	.	.
Cc1cc(/C=N\NC(=O)COc2cccc3cccnc23)c(C)n1-c1ccc(Br)cc1	.	.	.	?	.
CC1=CN2C(=N)/C(=C/c3ccc([N+](=O)[O-])o3)C(=O)N=C2S1	45µM[fluorescent]	.	?	13µM	?
COc1ccc(Cl)cc1NC(=O)c1sc2nc(-c3ccc(OC)c(OC)c3)ccc2c1N	.	.	?	?	.
CCOC(=O)c1sc2ncc([N+](=O)[O-])cc2c1N	.	.	.	7.9µM	.
O=c1c2c([nH]c3ccc(Br)cc13)CCCC2	.	.	.	.	.
O=C(Nc1ccccc1)Nc1ccc(Br)c(Cl)c1	.	.	?	?	14.1µM
O=C(O[C@@H]1Cc2c(O)cc(O)cc2OC1c1ccc(O)c(O)c1)c1cc(O)c(O)c(O)c1 (stereo partly specified)	.	.	13µM[quencher]	16µM	?
CCOC(=O)C1=C(C)OC(N)=C(C#N)C1c1cc2c(cc1[N+](=O)[O-])OCO2 (stereo unspecified)	.	.	?	28.2µM	?
O=C1[C@H]2[C@H]3[C@H](O)[C@H](O)C/C(=N/OC[C@@H](O)COCc4ccco4)[C@@H]3CC[C@@H]2C(=O)N1Cc1ccc2c(c1)OCO2	.[11.2 µM]	.[11.2 µM]	.[11.6 µM]	.[11.5 µM]	.[11.6 µM]
O=[N+]([O-])c1cccc(N=Cc2sc3ccccc3c2O)c1	.	.	.	?	.
O=C1C2C(C(=O)N1/N=C/c1cc(Br)cc([N+](=O)[O-])c1O)C1C=CC2C12CC2 (stereo unspecified)	.	.	.	7.9µM	.
SMILES	TexasRed fluor	TRb SRC2 PPI	Tau fluor counter	Tau ThT inhib	Tau FP inhib
Brc1ccc(-c2ccc(/C=N/Nc3nncc(-c4ccccc4)n3)o2)cc1	.	.	.	2µM	.
Cc1ccc(C)c(CSc2nc3ccncc3n2CC(=O)Nc2ccc(N(C)C)cc2)c1	.	.	10µM[quencher]	?	?
Nc1c(C(=O)Nc2ccccc2)sc2ncc([N+](=O)[O-])cc12	.	.	.	?	.
CCN(CCCNC(=O)c1cc2cc3cc(OC)ccc3nc2s1)c1cccc(C)c1	.	.	4µM[quencher]	?	.
CCC(C(=O)Nc1ccccc1C(=O)OC)n1c(C)c2cnn(-c3ccccc3)c(=O)c2c1C (stereo unspecified)	.	.	.	.	.
Cc1ccc(N)c(Cl)c1	.	.	/	/	/
CCOC(=O)c1c(NC(=O)COc2ccc(CC)cc2)sc2c1CCCC2	.	.	.	.	.
CCN(CC)S(=O)(=O)c1cc([N+](=O)[O-])ccc1NNC(=O)Nc1ccc(Cl)c(Cl)c1	.	.	7.08µM[quencher]	.	?
O=C1C(=C(c2ccccc2)c2ccccc2)Nc2ccccc21	.	.	?	16µM	.
CCOC(=O)C(C)NC(=O)c1c2c(nc3ccccc13)C(=O)N(C1CCCCC1)C2 (stereo unspecified)	.	.	.	.	.
